Test results: PubChem BioAssay (NCATS)
Records with an inconclusive call do not appear. Values without a mark were called inactive. Activity calls are given as the source filed them. Calls come from the whole dose curve; as a rule, active = well fitted inhibition curve with a large enough effect; inconclusive = small, poorly fitted or top-dose-only effect; inactive = no such curve, though single readings can be large or run the other way.

Target: Tumor susceptibility gene 101 protein (Homo sapiens) (UniProt Q99816)
Experiment: qHTS Assay for Iinhibitors of HIV-1 Budding by Blocking the Interaction of PTAP/TSG101: Hit Validation (AID 651600); note: nearly all actives have a fitted effect of over 70% in size
Details: PTAP peptide/TSG101 UEV interaction, biochemical assay; series mostly up to 57.5 µM; activity change, negative = inhibition: at the top concentration
Summary of the method: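 Tsg101 binding domain 10 uM + FITC-PTAP peptide 50 nM (final), 10 mM HEPES pH 7.5/0.15 M NaCl/0.01% Tween 20/3 mM EDTA/0.1 mM TCEP; 20 min RT; FP read, FITC filters.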
% is set by controls: 0 for no effect and ±100 for the full control effect; potency is the fitted concentration of half-maximal effect.

Tumor susceptibility gene 101 protein (Homo sapiens), sequence (Q99816 whole entry, looked up): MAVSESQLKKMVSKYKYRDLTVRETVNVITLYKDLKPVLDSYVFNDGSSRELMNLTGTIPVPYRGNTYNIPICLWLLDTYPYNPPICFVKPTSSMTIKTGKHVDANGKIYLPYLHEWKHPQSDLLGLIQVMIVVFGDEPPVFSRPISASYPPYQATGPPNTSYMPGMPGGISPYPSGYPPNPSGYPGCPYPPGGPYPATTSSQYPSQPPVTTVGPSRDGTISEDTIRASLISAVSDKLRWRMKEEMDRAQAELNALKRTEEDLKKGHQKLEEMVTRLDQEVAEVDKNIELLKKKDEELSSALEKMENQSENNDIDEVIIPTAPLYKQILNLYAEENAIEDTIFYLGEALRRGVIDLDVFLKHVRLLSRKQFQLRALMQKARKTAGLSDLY

SMILES	activity change, negative = inhibition [%]	Potency
ClCc1nc2ccccc2n1Cc1ccccc1	-12.9	–
COc1cc(-c2cc(-c3ccc(N)cc3)[nH]c(=O)c2C#N)cc(OC)c1OC	4.77	–
CC1CCCN(Cc2c(O)ccc3c2O/C(=C\c2ccco2)C3=O)C1 (stereo not given)	–	14.6 µM (active)
Cc1cc(C)n2nc3nc4c(cc3c2n1)CCCC4	-6.06	–
COC(=O)C[C@H]1c2cc(F)ccc2S(=O)(=O)N1c1ccccc1	2.09	–
N#Cc1c(C#N)c(O)c2ccccc2c1O	-14.3	–
Cc1cc(Br)ccc1NC(=O)c1sc2nc3n(c(=O)c2c1C)CCCC3	2.67	–
CCOC(=O)Cn1c(=O)c(-c2cc(Br)ccc2N)nc2ccccc21	9.69	–
CCN(CC)C(=O)CSc1nnc2nnc3cc(OC)ccc3n12	–	29.1 µM (active)
S=C(Nc1ccc(N2CCOCC2)cc1)Nc1ccc2nc(-c3ccco3)c(-c3ccco3)nc2c1	–	32.6 µM (active)
CCCN(CCC)S(=O)(=O)c1ccc(C(=O)OCCN2C(=O)c3cccc4c(N5CCOCC5)ccc(c34)C2=O)cc1	–	18.3 µM (active)
COc1ccc(/C=c2\s/c(=C/C(=O)c3ccc(C)cc3)[nH]c2=O)c(OC)c1	1.51	–
Cc1ccc(C2C=C(c3ccc(Cl)cc3)Nc3nc(NS(=O)(=O)c4ccccc4)nn32)cc1 (stereo not given)	-9.68	–
CCOC(=O)Cn1c(=NC(=O)c2ccc([N+](=O)[O-])s2)sc2ccccc21	0.859	–
COc1ccc(-n2nc(C(=O)Nc3ccc(OC)c(OC)c3)c3c4ccccc4n(C)c3c2=O)cc1	7.24	–
COc1cccc2c1C(=O)c1c(O)c3c(c(O)c1C2=O)C[C@](O)(C(C)=O)C[C@H]3O[C@@H]1C[C@@H](N)[C@@H](O)[C@@H](C)O1	–	14.6 µM (active)
CS(=O)(=O)Nc1nc2n(n1)C(c1ccccc1)C=C(c1ccc(Br)cc1)N2 (stereo not given)	–	32.6 µM (active)
Cc1ccccc1N1C(=O)c2cccc3c(N(C)CCO)ccc(c23)C1=O	–	13 µM (active)
O=[n+]1c2c(n([O-])c3cc(F)c(N4CCCC4)cc31)CCC2	–	13 µM (active)
CSCC(C)N1CCC(n2nccc2NC(=O)CCCc2ccccc2)CC1 (stereo not given)	–	13 µM (active)

SMILES	activity change, negative = inhibition [%]	Potency
CCOc1ccc(S(=O)(=O)N2CCc3cc(OC)c(OC)cc3C2)cc1	0.964	–
Cc1cc[n+](-c2[nH]c(=O)sc2/C=N/NC([S-])=Nc2ccccc2)cc1	–	18.3 µM (active)
CC(C)c1nnc(N2C(=O)C(O)=C(C(=O)c3cccs3)C2c2ccccc2)s1 (stereo not given)	–	8.19 µM (active)
Cn1c(=O)cc2c3c(c(N4CCCCC4)ccc31)C(=O)c1ccccc1-2	-21.2	–
CC(C)(C)C(=O)c1sc2nc(-c3cccs3)cc(C(F)(F)F)c2c1N	11.5	–
O=C1c2ccccc2S(=O)(=O)c2cc(N3CCN(C(=O)c4ccccc4)CC3)ccc21	-20.7	–
CCOC(=O)C1Nc2ccccc2C2C(O)C(O)CC12 (stereo not given)	-18.1	–
CN1CCc2c(sc3c2C(=O)NC(c2ccccn2)N3)C1 (stereo not given)	–	18.3 µM (active)
CCN(CC)c1ccc(/C=C(\C#N)C(=O)NCc2ccccc2)cc1	–	14.6 µM (active)
CC(=O)c1cccc(-n2nnnc2SCC(=O)Nc2cc(C)on2)c1	11.4	–
Cc1nc2nc(-c3cccs3)cn2nc1C	-19	–
Cc1c(C(=O)Nc2cccc(C(F)(F)F)c2)sc2nc3n(c(=O)c12)CCCC3	6.36	–
O=C1CCCC2=C1Sc1ccc(Cl)cc1N2	6.23	–
Cn1nc([N+](=O)[O-])c(C(C#N)c2nc3ccccc3n2C)c(Cl)c1=O (stereo not given)	-4.38	–
O=C1Nc2ccc(F)cc2C12Nc1ccccc1-c1nnc(SCc3ccccc3F)nc1O2 (stereo not given)	-3.84	–
Cn1c(=O)c(NCCc2ccccc2)c2c3c(cccc31)C(=O)c1ccccc1-2	–	2.59 µM (active)
Cc1cccc2cc(/C=C3\N=C(c4ccccc4)OC3=O)c(N3CCOCC3)nc12	-1.31	–
CN1c2ccc(C=O)c3c(C=O)ccc(c23)N(C)C1(C)C	10.5	–
CSc1nc(-c2cccs2)c(C#N)c(=O)[nH]1	-23.6	–
COc1ccc(NC(=O)c2cccc(-c3ccc(O)cc3)c2)cn1	–	20.6 µM (active)
